Active and inactive are the calls of the source. Calls follow the shape of the dose curve; as a rule, active = well fitted inhibition curve with a large enough effect; inconclusive = small, poorly fitted or top-dose-only effect; inactive = flat fitted curve, though single readings scatter.
Each molecule was assayed against Phosphoglycerate kinase, glycosomal (Trypanosoma brucei brucei) (UniProt P07378) (assay: qHTS Validation Assay to Find Inhibitors of Phosphoglycerate Kinase (AID 504547)). Details: enzymatic PGK inhibition, coupled luminescence read-out; series mostly up to 57.5 µM.
Chain of Phosphoglycerate kinase, glycosomal (Trypanosoma brucei brucei) (P07378 whole entry, looked up): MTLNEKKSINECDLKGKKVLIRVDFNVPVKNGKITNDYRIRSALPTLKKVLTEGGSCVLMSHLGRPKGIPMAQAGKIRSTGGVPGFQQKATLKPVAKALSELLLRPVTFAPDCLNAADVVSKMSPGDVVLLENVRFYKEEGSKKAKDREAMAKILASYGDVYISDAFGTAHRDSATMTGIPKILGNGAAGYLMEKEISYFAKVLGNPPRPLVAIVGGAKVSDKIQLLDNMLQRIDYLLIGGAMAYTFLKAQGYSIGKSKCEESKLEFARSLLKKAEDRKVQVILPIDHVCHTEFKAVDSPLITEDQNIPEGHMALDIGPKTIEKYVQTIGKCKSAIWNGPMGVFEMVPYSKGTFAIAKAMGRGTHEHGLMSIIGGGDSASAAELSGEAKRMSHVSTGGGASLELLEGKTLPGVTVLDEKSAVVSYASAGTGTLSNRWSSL
Excerpt: NIH Molecular Libraries Probe Production Network [MLPCN]
NIH Chemical Genomics Center [NCGC]
PI Name: Malcolm Walkinshaw, University of Edinburgh
Several species of the Trypanosomatidae family of parasitic protozoans cause a spectrum of diseases
throughout the tropical and subtropical world. Sleeping sickness, caused by two subspecies of Trypanosoma brucei, is endemic to areas of sub-Saharan Africa, while Chagas disease, a manifestation of Trypanosoma cruzi infection, is prevalent throughout Central and South America. In addition, many species of Leishmania are responsible for a range of cutaneous and visceral diseases, causing ulcers, destructive lesions and kalaazar, a lethal infection of the viscera. Collectively, these organisms infect 30 million people worldwide (~500 million live in endemic areas), and account for ~130,000 deaths annually. Given their debilitating and prevalent nature, trypanosomatid parasites impose a heavy medical, economic and social burden on entire populations, primarily in the developing world. The problem is further exacerbated by the fact that existing treatments have progressed little in the past 50 years, and current drugs show high toxicity and poor efficacy.
Blood-stream stages of T. brucei are entirely dependent on glycolysis as a source of ATP, and the tricarboxylic acid cycle and oxidative phosphorylation are both repressed. Glycolysis in axenically cultured T. cruzi, representing the intracellular pathogenic stage, is also essential for these parasites. […] Previous studies have shown that the glycolytic enzyme, phosphoglycerate kinase (PGK), is a viable target for drugs to kill these parasites.
NCGC Assay Protocol Summary:
Briefly, 3ul of substrate/PGK buffer (columns 1,2,5-48) are dispensed into Greiner white solid bottom 1536-well assay plates; columns 3-4 receive only TEA buffer as 0x PGK controls. Compounds are then transferred via Kalypsys pin tool equipped with 1536-pin array (10nl slotted pins, V&P Scientific, San Diego, CA). Following addition of compound, 1ul of GAPDH (100nM final concentration, all columns) is added to initiate the reaction (this upstream coupling enzyme is necessary for in-well production of PGK substrate, 1,3-bisphosphoglycerate (1,3-BPG), which is unstable and not commercially available). The plates are then incubated at room temperature for 60 minutes. Kinase-Glo Plus reagent is added (2ul) and plates incubated for 10 minutes, before being transferred to a ViewLux high-throughput CCD imager (PerkinElmer) wherein single end-point measurements of luminescence are acquired using a clear filter. All reagents are diluted in an assay buffer consisting of 100mM TEA (pH 7.6), 5mM MgCl2 and 0.01% Tween-20.

| SMILES | outcome |
| --- | --- |
| CC(C)N(CCC(C(N)=O)(c1ccccc1)c1ccccn1)C(C)C (centres undefined) | inactive |
| CCC1(c2ccc(N)cc2)CCC(=O)NC1=O (centres undefined) | inactive |
| Cc1ncsc1CCCl | inactive |
| CC(C)(C)NCC(O)c1ccccc1Cl (centres undefined) | inactive |
| COc1ccc2c(c1OC)C(=O)O[C@H]2[C@@H]1c2cc3c(cc2CCN1C)OCO3 | inactive |
| O=c1[nH]oc2c1CCNC2 | inactive |
| CC(C)c1cccc(C(C)C)c1O | inactive |
| O=C(CCCN1CCC2(CC1)C(=O)NCN2c1ccccc1)c1ccc(F)cc1 | inactive |
| O=C(O)CCCc1ccc(N(CCCl)CCCl)cc1 | inactive |
| O=P1(N(CCCl)CCCl)NCCCO1 (centres undefined) | inactive |
| NCCc1ccc(O)cc1 | inactive |
| C=C(C)[C@H]1CN[C@H](C(=O)O)[C@H]1CC(=O)O | inactive |
| CN1C(=O)CCS(=O)(=O)C1c1ccc(Cl)cc1 (centres undefined) | inactive |
| CC(NC(C)(C)C)C(=O)c1cccc(Cl)c1 (centres undefined) | inactive |

Source: PubChem BioAssay (NCATS)
